This note sets out measurements from PubChem BioAssay (NCATS).

A short description of assay [1]: Quantitative High-Throughput drug screen in 47 multiple myeloma cell lines against the NCATS MIPE library collection: Karpas620_DSMZ cell viability assay (AID 1918959). Further: nearly all actives have a fitted effect of over 30% in size. The method, boiled down: (§1)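 Primary qHTS used for cherry-picking: cells at 500/well, library compounds for 48 h (37C, 5% CO2), luminescent ATP assay.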
The nature of assay [2]: Quantitative High-Throughput drug screen in 47 multiple myeloma cell lines against the NCATS MIPE library collection: KMM1_JCRB cell viability assay (AID 1918960). Further: nearly all actives have a fitted effect of over 30% in size. The method, boiled down:
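ATP readout (CellTiter-Glo), 48 h drug incubation, 37 °C/5% CO2, 500 cells per well; normalisation to DMSO (100%) and media-only (0%) controls.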

Assay [3] is described as follows: Quantitative High-Throughput drug screen in 47 multiple myeloma cell lines against the NCATS MIPE library collection: JIM3_ECACC cell viability assay (AID 1918963; further: nearly all actives have a fitted effect of over 35% in size). The method, boiled down: as §1
Assay [4] is described as follows: Quantitative High-Throughput drug screen in 47 multiple myeloma cell lines against the NCATS MIPE library collection: JIM1_ECACC cell viability assay (AID 1918964). The method in brief:
(§2)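 Luminescent ATP measurement with CellTiter-Glo gives viability, scaled between DMSO-only wells (100%) and media-only wells (0%). Cells, 500 per well, faced library compounds for 48 hours at 37C.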

The nature of assay [5]: Quantitative High-Throughput drug screen in 47 multiple myeloma cell lines against the NCATS MIPE library collection: INA6_PLB cell viability assay (AID 1918965; further: nearly all actives have a fitted effect of over 55% in size). The method in brief:
(§3)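 We plated 500 myeloma cells per well, pinned in MIPE 4.0 compounds, and incubated for 48 hours at 37C. ATP was then quantified with CellTiter-Glo, with DMSO and media-only wells defining 100% and 0%.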

Assay [6] is described as follows: Quantitative High-Throughput drug screen in 47 multiple myeloma cell lines against the NCATS MIPE library collection: H1112_PLB cell viability assay (AID 1918967; further: nearly all actives have a fitted effect of over 30% in size). The method in brief:
as §2

Assay [7] is described as follows: Quantitative High-Throughput drug screen in 47 multiple myeloma cell lines against the NCATS MIPE library collection: JJN3_DSMZ cell viability assay (AID 1918966; further: nearly all actives have a fitted effect of over 50% in size). The method in brief:
as §2

Assay [8] in a line: Quantitative High-Throughput drug screen in 47 multiple myeloma cell lines against the NCATS MIPE library collection: Karpas25_ECACC cell viability assay (AID 1918968; further: nearly all actives have a fitted effect of over 35% in size). The method in brief: as §2
The nature of assay [9]: Quantitative High-Throughput drug screen in 47 multiple myeloma cell lines against the NCATS MIPE library collection: KHM11_PLB cell viability assay (AID 1918962). Further: nearly all actives have a fitted effect of over 35% in size. The method in brief:
as §1

Assay [10] is described as follows: Quantitative High-Throughput drug screen in 47 multiple myeloma cell lines against the NCATS MIPE library collection: Karpas417_ECACC cell viability assay (AID 1918961). The conditions noted are these: Karpas417 myeloma viability, CellTiter-Glo ATP luminescence, 48 h; viability (% of DMSO): at 45.8 µM (top of the series). The method in brief:
as §3
Background: Cellular ATP, detected with luciferase, serves as a proxy for viable cell number.

Results filed as inconclusive are left out. The source made the active and inactive calls. The call rests on the fitted dose curve; in most records, active means well fitted curve in the direction sought with a large enough effect; inconclusive means small, poorly fitted or top-dose-only effect, or another doubt; inactive means no such curve, though single readings can be large; an effect the other way counts as inactive or inconclusive.
Potency means the concentration at half of the fitted maximal effect.

For `N=C(N=C(N)N)N1CCOCC1`, the Potency result in [1], in assay [2], in [3], in assay [4], in assay [5] and in assay [6] was “inactive” each time.

`O=C(NOCC1CC1)c1ccc(F)c(F)c1Nc1ccc(I)cc1Cl`: the Potency in assay [1] was 0.372 µM (active); in [2], 6.62 µM (active); in assay [3] it was 6.62 µM (active); in assay [4] it was 9.35 µM (active); in assay [5], 9.35 µM (active); in [7], 20.9 µM (active). Moreover, the Potency in assay [8] is 11.8 µM (active).

In the case of `CC1=C(C(=O)O)N2C(=O)[C@@H](NC(=O)[C@H](N)C3=CCC=CC3)[C@H]2SC1`, the Potency entry in assay [1], in assay [2], in assay [9], in assay [3], in assay [5] and in assay [6] was “inactive” each time. For the same compound, in [8], the Potency result was “inactive”.

`COc1cc2c(cc1OC)C1CC(=O)C(CC(C)C)CN1CC2` (configuration not stated): the Potency result in [1], in assay [2], in assay [10], in [9], in assay [3] and in assay [4] was “inactive” in each case. Besides, the Potency entry in assay [6] and in assay [8] was “inactive” each time.

As for `COC(=O)N[C@H](C(=O)N[C@@H](Cc1ccccc1)[C@@H](O)CN(Cc1ccc(-c2ccccn2)cc1)NC(=O)[C@@H](NC(=O)OC)C(C)(C)C)C(C)(C)C`, the Potency entry in [1], in assay [2], in assay [9], in [3], in assay [5] and in assay [6] was “inactive” each time.

In the case of `Cc1cc(O)c2c(c1)C(=O)c1cc(O)cc(O)c1C2=O`, the Potency entry in assay [1], in assay [2], in [10], in assay [3], in [4] and in assay [5] was “inactive” throughout. Further, the Potency result in [6] is “inactive”. Also, the Potency in assay [8] was 2.09 µM (active).

Regarding `Nc1cc(C(Cl)=C(Cl)Cl)c(S(N)(=O)=O)cc1S(N)(=O)=O`, the Potency result in [1], in assay [2], in assay [10], in assay [3], in assay [4] and in [5] was “inactive” throughout. The Potency entry in [6] and in [8] was “inactive” in each case.

On to `COc1ccc2cc([C@H](C)C(=O)O)ccc2c1`, for which the Potency entry in [1], in assay [2], in [4], in assay [5] and in assay [6] was “inactive” throughout. Further, the results for the Potency in assay [9] and in [8] were 29.6 µM (active) and 20.9 µM (active), respectively.

Regarding `CN(C)c1ccc2nc3ccc(=[N+](C)C)cc-3sc2c1`, the Potency in assay [1] is 3.72 µM (active); in [2], 2.35 µM (active); in assay [10], 6.62 µM (active); in [3], 2.35 µM (active); in assay [4], 9.35 µM (active); in assay [5] it was 1.48 µM (active). Besides, the Potency in [7] is 0.662 µM (active); in assay [6], 8.33 µM (active); in [8] it was 0.662 µM (active).

With `NC(=O)Cc1cccc(C(=O)c2ccccc2)c1N`, the Potency entry in assay [1], in assay [2], in assay [9], in [3] and in assay [5] was “inactive” each time.

For the compound `Clc1ccc(C(Cn2ccnc2)OCc2c(Cl)cccc2Cl)c(Cl)c1` (configuration not stated), the Potency was 18.7 µM (active) in assay [1]; 18.7 µM (active) in [2]; 16.6 µM (active) in [10]; 23.5 µM (active) in assay [4]; 29.6 µM (active) in assay [5]; 23.5 µM (active) in assay [7]. The Potency in [8] was 26.4 µM (active).

Turning to `O=C(c1ccccc1)c1ccc2n1CCC2C(=O)O` (configuration not stated), the Potency result in assay [1], in assay [2] and in assay [10] was “inactive” each time. Further, the Potency in assay [3] was 16.6 µM (active); in assay [5], 10.5 µM (active); in assay [6], 13.2 µM (active); in assay [8], 2.96 µM (active).

Take `C=CCc1cc(OC)c(O)c(C(=O)NCCO)c1`: the Potency result in assay [1], in [2], in [10], in assay [3], in [5] and in [6] was “inactive” throughout. Moreover, the Potency entry in [8] is “inactive”.

As for `COc1c(O)cc2c(c1O)[C@@H]1O[C@H](CO)[C@@H](O)[C@H](O)[C@H]1OC2=O`, the Potency result in assay [1], in [2], in assay [10], in assay [3], in assay [4] and in assay [6] was “inactive” in each case.

Consider `O=Nc1c(-c2c(O)[nH]c3cc(Br)ccc23)[nH]c2ccccc12`, for which the Potency is 8.33 µM (active) in assay [1]; 5.26 µM (active) in [2]; 4.69 µM (active) in [9]; 5.26 µM (active) in assay [3]; 1.32 µM (active) in assay [4]; 0.526 µM (active) in [5]. Also, the results for the Potency in assay [7], in assay [6] and in [8] were 18.7 µM (active), 10.5 µM (active) and 5.26 µM (active), respectively.

Turning to `O=C(O)c1cccc(-c2noc(-c3ccccc3F)n2)c1`, the Potency result in assay [1], in [2], in [3], in assay [4] and in [6] was “inactive” in each case. In addition, the Potency in assay [5] is 23.5 µM (active).

In the case of `CC[C@]1(O)C[C@H]2CN(CCc3c([nH]c4ccccc34)[C@@](C(=O)OC)(c3cc4c(cc3OC)N(C=O)[C@H]3[C@@](O)(C(=O)OC)[C@H](OC(C)=O)[C@]5(CC)C=CCN6CC[C@]43[C@@H]65)C2)C1`, the Potency was 0.0166 µM (active) in assay [1]; 0.0469 µM (active) in assay [2]; 0.935 µM (active) in assay [10]; 0.0209 µM (active) in assay [4]; 0.0935 µM (active) in assay [7]; 0.0093 µM (active) in [6]. Besides, the Potency in assay [8] is 0.0105 µM (active).

As for `COCCCOc1ccnc(CS(=O)c2nc3ccccc3[nH]2)c1C` (configuration not stated), the Potency result in assay [1], in assay [2], in [10], in assay [9], in assay [3] and in [5] was “inactive” each time. Further, in assay [6], the Potency entry is “inactive”.

Consider `CC(C)c1ccc2c(c1)c(SC(C)(C)C)c(CC(C)(C)C(=O)O)n2Cc1ccc(Cl)cc1`, for which the Potency result in assay [1], in assay [2], in [9] and in assay [4] was “inactive” throughout. The Potency in assay [7] was 18.7 µM (active); in assay [8] it was 20.9 µM (active).

Turning to `COC(=O)C1=C(C)NC(C)=C(C(=O)OC(C)C)C1c1cccc2nonc12` (configuration not stated), the Potency result in [1], in assay [2], in assay [10] and in assay [4] was “inactive” each time. Further, the figures for the Potency in assay [5], in assay [6] and in assay [8] were 26.4 µM (active), 3.32 µM (active) and 5.26 µM (active), respectively.

Regarding `Cc1nc2n(c(=O)c1CCN1CCC(c3noc4cc(F)ccc34)CC1)CCCC2`, the Potency result in assay [1], in [2], in assay [10], in assay [3], in [5] and in [6] was “inactive” each time. In addition, the Potency entry in assay [8] is “inactive”.
